{"source": "PubChem BioAssay AID651871", "about": "(Sanford-Burnham Center for Chemical Genomics, 2012)", "note": "Values joined by “and” are separate entries in the source; they are usually repeats but may differ in a detail not shown here. Equal entries are not always repeated.", "data": [{"test_system": "H9c2", "assay": "cardiomyocyte survival under oxidative or metabolic stress – cell-based, panel, H9c2 and HL-1, ATP luminescence, set 2, SAR follow-up (AID 651871);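 further: cells exposed to stressor for 2 h before ATP readout; reference of the scale not given here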", "conditions": "H9c2/HL-1 cardiomyocytes, H2O2 oxidative stress; with H2O2, run 3, at 79 µM (top of the series)", "values": [{"molecule": "CCOC(=O)c1cccc(NC(=O)CNC(=O)c2cc(-c3cc(OC)c(OC)c(OC)c3)nc3ccccc23)c1", "activity (protection/inhibition)": "99%"}, {"molecule": "COc1ccc2c(c1OC)C(=O)N1c3ccccc3C(=O)N(Cc3cccc(Cl)c3Cl)C21", "note": "(centres undefined)", "activity (protection/inhibition)": "77.5% and 104% and 43.3%"}, {"molecule": "COc1ccc2nc(-c3cc(OC)c(OC)c(OC)c3)cc(C(=O)NCC(=O)Nc3ccc(C(C)=O)cc3)c2c1", "activity (protection/inhibition)": "91.8% and 76.1%"}, {"molecule": "COc1cc(-c2cc(C(=O)Nc3cccc(C(=O)NCc4ccccc4)c3)c3ccccc3n2)cc(OC)c1OC", "activity (protection/inhibition)": "95.7%"}]}]}
